About 79,000 compounds went through this panel and 15% of them were active in at least one assay; those are over-represented in the sample as a whole. The source made the active and inactive calls. Cut-off read from the data, not from the text of the source: active = growth inhibition above about 70%; inactive = the rest.
Key:
[1] = NCI Yeast Anticancer Drug Screen. Data for the rad50 strain (AID 155);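 note: 0% = growth of vehicle-only cultures of the same strain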; settings: S. cerevisiae rad50 strain growth inhibition; at 50.0 µM; hits give high values
Procedure, shortened: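 Inhibition values express reduced yeast growth in compound-treated cultures relative to vehicle-treated controls.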

[2] = NCI Yeast Anticancer Drug Screen. Data for the mec2-1 strain (AID 157); settings: S. cerevisiae mec2-1 strain, at 50.0 µM, hits give high values
Procedure, shortened: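 Readout is yeast growth inhibition, normalised to vehicle-treated controls, in the mec2-1 strain exposed to compound.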

[3] = NCI Yeast Anticancer Drug Screen. Data for the sgs1 mgt1 strain (AID 161);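 note: 0% = growth of cultures given vehicle only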; settings: S. cerevisiae sgs1 mgt1 strain, at 50.0 µM, hits give high values
Procedure, shortened: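 Compounds are added to genetically altered yeast, and growth is compared with cultures given vehicle alone to give percent inhibition.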

[4] = NCI Yeast Anticancer Drug Screen. Data for the cln2 rad14 strain (AID 165);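 note: 0% = growth equal to vehicle treated cultures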; settings: S. cerevisiae cln2 rad14 strain, at 50.0 µM, hits give high values
Procedure, shortened: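 Relative to vehicle controls, growth inhibition of compound-treated cln2 rad14 yeast was recorded.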

[5] = NCI Yeast Anticancer Drug Screen. Data for the bub3 strain (AID 167); settings: S. cerevisiae bub3 mutant strain, at 50.0 µM, hits give high values
Procedure, shortened: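 Steps: expose the mutant yeast strain to compound; grow alongside vehicle-treated cultures; measure growth; express inhibition against the vehicle cultures.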

[6] = NCI Yeast Anticancer Drug Screen. Data for the mlh1 rad18 strain (AID 175); settings: S. cerevisiae mlh1 rad18 strain growth inhibition; at 50.0 µM; hits give high values
Procedure, shortened: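 Test agents were incubated with a yeast strain of defined genotype (DNA damage repair defect). Inhibition of growth was derived by comparison with vehicle-exposed cultures.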

Measured: growth inhibition

COc1cc2c(cc1OC)C(O)C(O)(CO)C(C(=O)O)C2c1cc(OC)c(OC)c(OC)c1 (stereo unspecified)
inactive: [1] 24.4% | [2] -10.3% | [3] 12.1% | [4] 18.2% | [5] 25.1% | [6] 22.7%

CCOC(=O)CNC(=O)C(Cc1ccccc1)NC(=O)c1ccccc1[N+](=O)[O-] (stereo unspecified)
inactive: [1] 22.8% | [2] 14.3% | [3] 16% | [4] 15.8% | [5] -1.25% | [6] 15.8%

CC1CC(NN(C)C)C2(C(N)=O)C(N)=NC(=O)C12C#N (stereo unspecified)
inactive: [1] 5.45% | [2] 9.15% | [3] -23.9% | [4] 3.8% | [5] -24.7% | [6] -46.1%

S=C(Nc1c2c(nc3ccccc13)CCCC2)Nc1c2c(nc3ccccc13)CCCC2
inactive: [1] -14.9% | [2] 9.55% | [3] -0.3% | [4] 9.8% | [5] -17.9% | [6] 12%

COC(=O)C1C(=O)C2CCC1C(=O)C2C(=O)OC (stereo unspecified)
inactive: [1] 1.95% | [2] -2.8% | [3] 16.4% | [4] 4.1% | [5] 9.75% | [6] 22.7%

COc1cc(-c2cc(OC)c(N)cc2Br)c(Br)cc1N
inactive: [1] 38.8% | [2] 17.2% | [3] 60.6% | [4] 49.9% | [5] 54.4% | [6] 35.9%

O=C(O)C1=C(C(=O)O)C2CCCC3C4CCCCC4N(N1)C23 (stereo unspecified)
inactive: [1] 20.1% | [2] -13.9% | [3] -20.4% | [4] 3.9% | [5] 1.15% | [6] 22.9%

CNc1nc2c(C)ccc3nc(N(C)C)nc-3c2n1C
inactive: [1] 0.6% | [2] -22.2% | [3] 4.4% | [4] 16.4% | [5] 20.1% | [6] 14.8%

NCCCC(=O)NCCCC(=O)O
inactive: [1] 19.9% | [2] -5.75% | [3] -2.25% | [4] -15.9% | [5] -6.75% | [6] 2%

O=[N+]([O-])c1ccc(Cl)c(N=Nc2ccccn2)c1
inactive: [1] 20.2% | [2] -14.9% | [3] 21.4% | [4] -36.9% | [5] -10% | [6] 18.6%

COc1ccc(CC2Cc3ccccc3CC(=O)N2)cc1OC (stereo unspecified)
inactive: [1] 36.5% | [2] -54.3% | [3] -4.4% | [4] 3.65% | [5] 25.6% | [6] -38.1%

CC(=O)OCC1OC(Cl)C(NS(=O)(=O)Cc2ccccc2)C(OC(C)=O)C1OC(C)=O (stereo unspecified)
inactive: [1] 7.6% | [2] 15.7% | [3] 15.7% | [4] 24.6% | [5] 5.35% | [6] 22.4%

CC(=O)OC1CCCCCCC1
inactive: [1] -13.2% | [2] 14.6% | [3] 15.5% | [4] -3.2% | [5] 19.5% | [6] 6.05%

COc1ccc(-c2c3c(n(C4OC(COC(C)=O)C(OC(C)=O)C(OC(C)=O)C4OC(C)=O)c(=S)c2C#N)CCC3)cc1 (stereo unspecified)
inactive: [1] 28.8% | [2] 35% | [3] 43.3% | [4] 32% | [5] 46.8% | [6] 20.9%

Cc1ccc(OC(=O)c2ccc([N+](=O)[O-])cc2)cc1C(C)C
inactive: [1] -15.6% | [2] -9.25% | [3] -11.7% | [4] -6.45% | [5] -10.1% | [6] -22%

C=C1C(=O)C[C@H]2[C@H]3CC[C@H](C(=O)O)[C@]12CC3(C)C
active: [1] 90.8% | [2] 93.8% | [3] 93.8% | [4] 87.7% | [5] 92.2% | [6] 92.1%

Cc1ccc(S(=O)(=O)Oc2ccccc2NS(=O)(=O)c2ccccc2)cc1
active: [3] 76.5%
inactive: [1] 68.2% | [2] 53.2% | [4] 52.1% | [5] 13.5% | [6] 48.1%

CN(C)c1ccc(C=C2/C(=N\O)c3ccccc3/C2=N/O)cc1
inactive: [1] -1.5% | [2] 38.1% | [3] 39% | [4] -8.2% | [5] 34.2% | [6] 48.1%

COc1c(NC(=O)C(Br)C(Br)C(=O)O)cccc1[N+](=O)[O-] (stereo unspecified)
active: [4] 85%
inactive: [1] -20.9% | [2] 19.5% | [3] -7.65% | [5] -2.85% | [6] -2.25%

CN(C)c1ccc(N=O)c(O)c1
inactive: [1] -3.35% | [2] -6.45% | [3] -63% | [4] 13.6% | [5] -15.8% | [6] 3%

CSc1ccc(OC(=O)Nc2cc([N+](=O)[O-])ccc2F)cc1C
inactive: [1] 16.6% | [2] 11.2% | [3] 16% | [4] 12.2% | [5] 28.8% | [6] 17.1%

CCOC(=O)C(C)OC(=O)C(C)OC(C)=O (stereo unspecified)
inactive: [1] 4.7% | [2] 23.8% | [3] 17.1% | [4] 9.4% | [5] 1.5% | [6] -7.7%

COc1cc(/C=C/C=C2\CC(C)C/C(=C\C=C\c3ccc(O)c(OC)c3)C2=O)ccc1O (stereo unspecified)
inactive: [1] 9% | [2] 8.3% | [3] 6.05% | [4] 18.2% | [5] 0.85% | [6] 8.2%

O=C(Cc1ccccc1)NN1C(=O)C(Cl)C1c1ccccc1 (stereo unspecified)
inactive: [1] -10.3% | [2] 15.2% | [3] -12.5% | [4] 4.8% | [5] -5% | [6] -2.3%

O=C(NCCCC1NC(=O)/C(=C(O)/C=C/C=C/c2ccccc2)C1=O)OCc1ccccc1 (stereo unspecified)
inactive: [1] 38.4% | [2] -1.65% | [3] 17.1% | [4] -2.75% | [5] 0.25% | [6] 21.8%

CCCOC(=O)c1c(C)c(C)cc(C)c1C
inactive: [1] 5.9% | [2] 1.75% | [3] 14.6% | [4] 11.8% | [5] -1.3% | [6] -12.3%

Oc1ccc(Cl)c2cccnc12
active: [1] 98.9% | [2] 99.5% | [3] 99.2% | [4] 97.8% | [5] 99.3% | [6] 97.7%

Cc1[nH]c(=O)[nH]c(=O)c1NC=O
inactive: [1] -3.6% | [2] -28.3% | [3] -8.85% | [4] 14.6% | [5] -11.8% | [6] -27.1%

Cc1ccc2sc3nc4ccccc4nc3c2c1
inactive: [1] 12.1% | [2] 3.5% | [3] -1.95% | [4] -4.25% | [5] 5.8% | [6] -1.25%

Cc1cc(C)c(CC(=O)NCC(=O)NN)c(C)c1
inactive: [1] -7.25% | [2] -24.9% | [3] -17.1% | [4] -13.3% | [5] -12% | [6] -28.8%

CC1(c2cccc3ccccc23)OC(=O)c2cccc(F)c21 (stereo unspecified)
inactive: [1] -10.9% | [2] -7.1% | [3] -16.1% | [4] 23.4% | [5] 7.6% | [6] 0.55%

COc1cc(N2C(=O)CSC2=S)cc(OC)c1OC
inactive: [1] 21.3% | [2] 12.3% | [3] 61.8% | [4] 25.4% | [5] 33.8% | [6] 23.4%

C=CC1=C(C)C2=NC1=CC1=NC(=CC3=C(C)C4=C(O)[C@H](C(=O)OC)C(=C5NC(=C2)[C@@H](C)[C@@H]5CCC(=O)O)C4=N3)C(CC)=C1C
inactive: [1] 1.65% | [2] 8.1% | [3] 31.2% | [4] 28.1% | [5] 21.1% | [6] 5.9%

Cc1ccc2ccccc2c1CC(=O)O
inactive: [1] 28.8% | [2] 36.6% | [3] 31.5% | [4] 31.7% | [5] 38.8% | [6] 39.2%

Cc1ccc(S(=O)(=O)NCc2cccc([N+](=O)[O-])c2)cc1
inactive: [1] 6.25% | [2] -15.8% | [3] -13.6% | [4] 19% | [5] 18.2% | [6] 14.8%

O=C(OCC(F)(F)C(F)(F)C(F)(F)C(F)(F)C(F)(F)C(F)F)OCC(F)(F)C(F)(F)C(F)(F)C(F)(F)C(F)(F)C(F)F
inactive: [1] 0.1% | [2] 9.05% | [3] -5.45% | [4] -3.65% | [5] -0.6% | [6] 0.95%

— PubChem BioAssay (NCI)
